The nature of experiment [1]: qHTS assay for measurement of the activity of small molecule inhibitors on Zika virus induced Caspase-3 activity in human iPSC derived neural progenitor cells (hNPCs) (AID 1224857). Also: nearly all actives have a fitted effect of over 65% in size. The method in brief: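 Pretreat hNPCs with compound 1 h; infect ZIKV 2 FFU/cell; 6 h 37 C, 5% CO2; Caspase-Glo 3/7, 30 min RT; luminescence; normalize to no-virus and virus-only wells.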
Background: In qHTS, concentration-response curves come from the screen itself.

Experiment [2] can be described thus: qHTS assay for measurement of the activity of small molecule inhibitors on Zika virus induced Caspase-3 activity in human astrocytoma cells (AID 1224859). A digest of the protocol: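 Human SNB-19 astrocytoma cells in RPMI 1640 with 10% FBS receive compound one hour ahead of Zika virus at 2 FFU/cell. After 6 h infection, caspase-3/7 activity is detected by Caspase-Glo luminescence.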

A short description of experiment [3]: qHTS assay to identify small molecule inhibitors of chordoma cells - UCH-1 (AID 1259355). Also: nearly all actives have a fitted effect of over 55% in size. The method in brief:
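Screening used approved and investigational drugs in 15-point titration against 800 seeded cells per well. A fixed combination of auranofin with camptothecin, doxorubicin, rubitecan and topotecan followed compound addition, and growth was scored by CellTiter-Glo after 48hr.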

The nature of experiment [4]: qHTS assay to identify small molecule inhibitors of chordoma cells - UCH-2 (AID 1259356). Also: series mostly up to about 46 µM.
A short description of experiment [5]: P-glycoprotein substrates identified in KB-8-5-11 adenocarcinoma cell line, qHTS therapeutic library screen (AID 1346987). Also: nearly all actives have a fitted effect of over 65% in size. Also: potency is read from the fitted curve at half-maximal effect. The method in brief: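 Compounds are pinned in dose-response onto KB-8-5-11 cells (500 cells/well, colchicine-free medium) and left 72 h at 37 degree C. CellTiter-Glo luminescence then yields AC50 values.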
Experiment [6] in a line: Natriuretic polypeptide receptor (hNpr1) antagonism - Pilot counterscreen GloSensor control cell line (AID 1347045; calls by dose curve; also: series mostly up to about 38 µM). A digest of the protocol:
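Control counterscreen: luciferase cGMP-biosensor HEK293 cells (no Npr1) received compound for 30 min at room temperature after GloSensor substrate loading. Luminescence was measured before and 20 min after soluble guanylyl cyclase activation by 50 uM nitroprusside.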

For experiment [7], the target named is Atrial natriuretic peptide receptor 1 (Homo sapiens) (UniProt P16066). Nature of the experiment: Natriuretic polypeptide receptor (hNpr1) antagonism - Pilot screen (AID 1347049; calls by dose curve;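 also: agonist-evoked cGMP luminescence read 20 min after hNppA addition; series mostly up to about 58 µM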). A digest of the protocol: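 cGMP-sensor HEK293/hNpr1 cells, 1500/well, plated overnight at 37C. 2% GloSensor reagent, 2 h RT. Compound (23 nL pin transfer) 30 min RT, baseline luminescence pre-read. 0.1 nM hNppA, 20 min RT, post-read.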
Sequence of Atrial natriuretic peptide receptor 1 (Homo sapiens) (P16066 whole entry, looked up): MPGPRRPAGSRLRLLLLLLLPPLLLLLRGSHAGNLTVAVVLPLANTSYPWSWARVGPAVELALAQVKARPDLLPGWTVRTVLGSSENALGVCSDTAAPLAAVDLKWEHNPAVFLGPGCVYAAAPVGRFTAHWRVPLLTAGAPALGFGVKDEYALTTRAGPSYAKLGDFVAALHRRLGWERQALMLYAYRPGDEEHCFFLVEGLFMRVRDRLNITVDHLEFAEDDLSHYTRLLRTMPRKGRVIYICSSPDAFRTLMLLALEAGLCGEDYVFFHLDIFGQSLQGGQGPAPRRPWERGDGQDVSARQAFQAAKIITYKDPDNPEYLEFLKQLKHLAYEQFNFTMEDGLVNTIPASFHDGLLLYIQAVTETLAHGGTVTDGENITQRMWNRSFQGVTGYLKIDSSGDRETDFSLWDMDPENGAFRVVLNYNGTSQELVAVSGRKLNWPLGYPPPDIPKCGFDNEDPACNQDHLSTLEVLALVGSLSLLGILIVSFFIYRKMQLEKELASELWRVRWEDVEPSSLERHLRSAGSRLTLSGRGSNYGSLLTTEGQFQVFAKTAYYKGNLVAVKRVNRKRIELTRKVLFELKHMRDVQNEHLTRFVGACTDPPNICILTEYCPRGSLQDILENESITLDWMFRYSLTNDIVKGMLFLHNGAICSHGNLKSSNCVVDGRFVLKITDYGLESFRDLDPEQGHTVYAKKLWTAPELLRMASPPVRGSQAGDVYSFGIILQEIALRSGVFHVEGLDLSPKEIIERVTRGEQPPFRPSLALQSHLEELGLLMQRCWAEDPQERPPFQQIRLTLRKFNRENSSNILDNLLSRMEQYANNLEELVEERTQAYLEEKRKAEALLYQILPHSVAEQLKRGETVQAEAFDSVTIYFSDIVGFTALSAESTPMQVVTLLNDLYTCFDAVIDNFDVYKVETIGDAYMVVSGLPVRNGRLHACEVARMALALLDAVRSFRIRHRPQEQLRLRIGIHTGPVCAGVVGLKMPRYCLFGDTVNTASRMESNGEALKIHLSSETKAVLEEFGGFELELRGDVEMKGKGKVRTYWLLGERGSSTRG

Experiment [8] deals with Atrial natriuretic peptide receptor 2 (Homo sapiens) (UniProt P20594). Description: Natriuretic polypeptide receptor (hNpr2) antagonism - Pilot subtype selectivity assay (AID 1347050; calls by dose curve). A digest of the protocol: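 Luminescence from a genetically encoded cGMP luciferase biosensor in hNpr2-expressing HEK293 cells is read before and 20 min after adding 1 nM hNppC. Test compounds, in interplate 1:5 titrations, are added 30-50 min ahead of the agonist.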
Sequence of Atrial natriuretic peptide receptor 2 (Homo sapiens) (P20594 whole entry, looked up): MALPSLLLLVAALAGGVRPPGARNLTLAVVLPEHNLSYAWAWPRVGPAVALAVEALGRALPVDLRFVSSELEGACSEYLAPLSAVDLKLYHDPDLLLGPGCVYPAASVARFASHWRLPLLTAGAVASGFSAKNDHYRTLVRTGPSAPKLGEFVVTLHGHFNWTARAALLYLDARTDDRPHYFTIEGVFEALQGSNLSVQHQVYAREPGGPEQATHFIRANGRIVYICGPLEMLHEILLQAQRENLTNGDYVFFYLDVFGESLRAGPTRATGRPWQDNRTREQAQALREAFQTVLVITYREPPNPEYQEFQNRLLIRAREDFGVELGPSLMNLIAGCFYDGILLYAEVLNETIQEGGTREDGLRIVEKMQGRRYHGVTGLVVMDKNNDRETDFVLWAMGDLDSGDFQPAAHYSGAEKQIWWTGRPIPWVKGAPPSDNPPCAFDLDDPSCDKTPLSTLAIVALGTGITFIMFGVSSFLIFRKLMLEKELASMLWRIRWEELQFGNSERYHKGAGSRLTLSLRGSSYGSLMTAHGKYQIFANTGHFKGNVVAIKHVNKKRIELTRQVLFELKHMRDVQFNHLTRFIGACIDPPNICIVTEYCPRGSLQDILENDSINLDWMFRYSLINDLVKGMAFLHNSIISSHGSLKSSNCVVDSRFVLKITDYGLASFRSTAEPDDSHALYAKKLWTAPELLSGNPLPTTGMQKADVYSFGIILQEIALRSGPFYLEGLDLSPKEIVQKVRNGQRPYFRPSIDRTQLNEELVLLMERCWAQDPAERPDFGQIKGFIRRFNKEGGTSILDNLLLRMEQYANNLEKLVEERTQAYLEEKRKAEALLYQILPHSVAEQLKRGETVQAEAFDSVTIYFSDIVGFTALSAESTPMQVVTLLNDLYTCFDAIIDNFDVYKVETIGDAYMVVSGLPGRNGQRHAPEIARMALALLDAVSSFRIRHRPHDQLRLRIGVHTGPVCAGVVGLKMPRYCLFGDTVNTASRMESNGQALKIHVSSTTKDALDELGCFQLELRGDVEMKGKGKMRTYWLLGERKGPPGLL

Experiment [9] is described as follows: NS1 protein of Zika virus - qHTS assay to identify small molecule inhibitors in human HEK 293 cells (AID 1347053). Also: series mostly up to about 46 µM; nearly all actives have a fitted effect of over 55% in size. The method in brief:
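In this cell-based screen, HEK 293 cultures received compound for one hour before Zika MR766 at MOI = 0.5. NS1 was quantified 24 hours later by TR-FRET, normalized to virus-free wells and infected wells.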

The target in experiment [10] is T1, Tyrosine-protein phosphatase non-receptor type substrate 1 (Homo sapiens) + Leukocyte surface antigen CD47 (Homo sapiens) (UniProt P78324+Q08722). Nature of the experiment: CD47-SIRPalpha protein protein interaction - LANCE assay qHTS validation (AID 1347057; active = well fitted curve in the direction sought with a large enough effect in the signal ratio, with a control signal flat, not every such curve was filed as active; the % refers to the signal ratio; also: series mostly up to about 38 µM). The method in brief:
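Inhibition of soluble CD47/SIRPalpha ectodomain association by titrated compounds, measured as 665/615 nm time-resolved FRET ratio after sequential 30 min room-temperature incubations.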
On the technique in general: In TR-FRET formats the signal depends on donor and acceptor labels being close together.

The target in experiment [11] is T1, Tyrosine-protein phosphatase non-receptor type substrate 1 (Homo sapiens) + Leukocyte surface antigen CD47 (Homo sapiens). Nature of the experiment: CD47-SIRPalpha protein protein interaction - HTRF assay qHTS validation (AID 1347058; active = well fitted curve in the direction sought with a large enough effect in the signal ratio, not every such curve was filed as active; the % refers to the signal ratio; also: series mostly up to about 38 µM). A digest of the protocol: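 Soluble extracellular domains (6His-CD47, Avi-tag-biotinylated SIRPalpha) in PBS pH 7.4 with 0.05% IGEPAL CA-630. Compounds were preincubated 30 min at RT with CD47 and anti-His-Eu, then SIRPalpha and SAV-XL665 were added. TR-FRET 665/615 ratio.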

Experiment [12] has the same target. Nature of the experiment: CD47-SIRPalpha protein protein interaction - Alpha assay qHTS validation (AID 1347059).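 Also: bead proximity luminescence from CD47 binding SIRPalpha after compound preincubation with SIRPalpha.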 A digest of the protocol: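 SIRPalpha-biotin 25 nM + cpd, 30 min RT, dark; add CD47-His 12.5 nM, 30 min; add Ni-NTA/SAV beads 10 ug/mL, 30 min; AlphaScreen. Buffer PBS pH 7.4 + 0.05% IGEPAL CA-630. Non-biotinylated SIRPalpha as control inhibitor.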

Experiment [13] has as its target Parathyroid hormone/parathyroid hormone-related peptide receptor (Homo sapiens) (UniProt Q03431). Nature of the experiment: qHTS for PTHR1 Agonists: Optimization Screen against the NCGC LOPAC library (AID 1347079).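 Also: GloSensor cAMP luminescence in HEK-293 GP2 cells expressing human PTHR1 with IBMX.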 The method in brief:
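HEK-293 GP2 cells, PTHR1 + GloSensor cAMP; 3000 cells/well, o/n. Luciferin + IBMX 0.5mM each (stock), 1 hr 37C. Cpd titration, 1 hr 37C. Lum after 15 min RT. Ctrl M-PTH(1-15) top 10uM.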

A short description of experiment [14]: qHTS of pediatric cancer cell lines to identify multiple opportunities for drug repurposing: Primary screen for TC32 cells (AID 1347089). Also: nearly all actives have a fitted effect of over 60% in size. A digest of the protocol:
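Luminescent CellTiter-Glo read-out of metabolically active TC32 cells after 48 h compound exposure. Primary: MIPE 11-point, 0.78 nM–46 µM; NPC 8-point, 0.59 nM–46 µM. Confirmatory: 11-point dilutions.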

Experiment [15] in a line: qHTS of pediatric cancer cell lines to identify multiple opportunities for drug repurposing: Primary screen for DAOY cells (AID 1347090). Also: series mostly up to about 46 µM; nearly all actives have a fitted effect of over 55% in size. The method in brief: (§1)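 Viability measured as metabolically active cells via CellTiter-Glo luminescence following 48 hours of compound exposure, 11-point dilutions in confirmatory testing. 500-1,000 cells/well plated 5 hours before dosing; controls were DMSO and 2.3 µM bortezomib.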

A short description of experiment [16]: qHTS of pediatric cancer cell lines to identify multiple opportunities for drug repurposing: Primary screen for SJ-GBM2 cells (AID 1347091). The method in brief: as §1

SMILES strings stand for the structures. Inconclusive results are not listed. Calls of active or inactive are those of the source. Unless noted, calls follow the shape of the dose curve; as a rule, active = well fitted curve in the direction sought with a large enough effect; inconclusive = small, poorly fitted or top-dose-only effect, or another doubt; inactive = no such curve, though single readings can be large; an effect the other way counts as inactive or inconclusive.

The values that follow come from PubChem BioAssay (NCATS).

Sequence of Parathyroid hormone/parathyroid hormone-related peptide receptor (Homo sapiens) (Q03431 whole entry, looked up): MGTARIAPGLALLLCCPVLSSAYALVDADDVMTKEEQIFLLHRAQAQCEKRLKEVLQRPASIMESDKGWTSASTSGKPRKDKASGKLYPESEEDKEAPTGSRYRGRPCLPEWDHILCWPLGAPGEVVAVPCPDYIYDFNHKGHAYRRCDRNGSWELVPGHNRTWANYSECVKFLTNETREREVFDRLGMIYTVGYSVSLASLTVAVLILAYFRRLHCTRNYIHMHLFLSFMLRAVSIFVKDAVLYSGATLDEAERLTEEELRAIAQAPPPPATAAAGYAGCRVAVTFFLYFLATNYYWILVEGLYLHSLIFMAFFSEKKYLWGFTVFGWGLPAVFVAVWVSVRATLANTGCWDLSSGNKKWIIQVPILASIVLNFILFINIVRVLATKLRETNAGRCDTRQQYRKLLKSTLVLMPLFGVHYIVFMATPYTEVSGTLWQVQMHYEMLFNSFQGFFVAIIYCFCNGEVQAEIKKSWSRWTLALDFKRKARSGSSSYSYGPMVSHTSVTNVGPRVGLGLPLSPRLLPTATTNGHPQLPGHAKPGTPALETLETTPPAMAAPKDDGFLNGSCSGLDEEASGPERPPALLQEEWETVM
T1 sequence (P78324 whole entry, looked up, the tested form may be a part): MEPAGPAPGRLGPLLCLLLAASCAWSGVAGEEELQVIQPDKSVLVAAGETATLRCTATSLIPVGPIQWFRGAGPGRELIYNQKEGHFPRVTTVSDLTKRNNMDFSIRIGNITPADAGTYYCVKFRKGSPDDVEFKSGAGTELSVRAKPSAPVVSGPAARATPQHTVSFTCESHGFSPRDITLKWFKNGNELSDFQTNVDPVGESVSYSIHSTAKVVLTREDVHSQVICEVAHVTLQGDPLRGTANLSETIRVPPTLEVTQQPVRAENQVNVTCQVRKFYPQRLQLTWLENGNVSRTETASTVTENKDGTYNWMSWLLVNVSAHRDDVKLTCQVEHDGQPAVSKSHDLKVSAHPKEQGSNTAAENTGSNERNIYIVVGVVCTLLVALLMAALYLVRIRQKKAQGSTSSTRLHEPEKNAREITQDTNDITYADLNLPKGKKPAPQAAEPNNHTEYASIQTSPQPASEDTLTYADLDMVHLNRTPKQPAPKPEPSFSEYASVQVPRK
T1 sequence (Q08722 whole entry, looked up, the tested form may be a part): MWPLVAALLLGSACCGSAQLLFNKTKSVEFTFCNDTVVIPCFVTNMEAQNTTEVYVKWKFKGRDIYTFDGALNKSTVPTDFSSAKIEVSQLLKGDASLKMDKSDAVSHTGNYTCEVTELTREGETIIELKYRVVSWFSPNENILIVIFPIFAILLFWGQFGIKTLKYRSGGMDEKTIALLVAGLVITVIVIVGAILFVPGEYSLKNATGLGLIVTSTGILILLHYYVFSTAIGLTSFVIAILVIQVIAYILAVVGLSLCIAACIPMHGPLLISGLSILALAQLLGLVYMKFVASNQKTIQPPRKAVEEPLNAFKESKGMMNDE

In the case of `CC(=O)OCC1=C(C(=O)O)N2C(=O)[C@@H](NC(=O)Cc3cccs3)[C@H]2SC1`, the result in experiment [1], in experiment [2], in [9], in experiment [10], in experiment [11] and in [13] was inactive. For the same molecule, the Potency result in experiment [3], in experiment [4], in [5], in experiment [6], in experiment [7] and in experiment [8] was “inactive” throughout. For the same molecule, the Potency result in experiment [12], in experiment [14], in experiment [15] and in [16] was “inactive” each time.

Consider `O=c1[nH]c(=O)n([C@H]2C[C@H](O)[C@@H](CO)O2)cc1Br`, for which the result in experiment [1], in experiment [2], in [9], in experiment [10], in experiment [11] and in experiment [13] was inactive. Also, the Potency entry in [3], in experiment [4], in experiment [5], in experiment [6], in [7] and in experiment [8] was “inactive” throughout. Moreover, the Potency entry in experiment [12], in [15] and in experiment [16] was “inactive” throughout.

As for `CCn1cc(C(=O)O)c(=O)c2cc3c(cc21)OCO3`, the result in experiment [1], in [2], in experiment [9], in experiment [10] and in [11] was inactive. Moreover, the Potency result in experiment [3], in experiment [4], in experiment [5], in [6], in experiment [7] and in experiment [8] was “inactive” in each case. For the same molecule, the Potency entry in experiment [12], in experiment [14], in experiment [15] and in [16] was “inactive” in each case.

For the molecule `O=C1CC2(CCCC2)CC(=O)N1CCCCN1CCN(c2ncccn2)CC1`, the call in experiment [1], in experiment [2], in experiment [9], in experiment [10] and in experiment [11] was inactive. Besides, the Potency result in experiment [3], in experiment [4], in experiment [6], in experiment [7], in experiment [8] and in experiment [12] was “inactive” in each case. Besides, the Potency entry in experiment [14], in experiment [15] and in experiment [16] was “inactive” in each case. In addition, the Potency in experiment [5] was 9.2 µM (active).

In the case of `C[N+](C)(C)CCOC(N)=O`, the outcome in experiment [1], in experiment [2], in experiment [9], in [10] and in experiment [11] was inactive. Further, the Potency entry in experiment [3], in [4], in experiment [5], in [6], in experiment [7] and in experiment [8] was “inactive” each time. For the same molecule, the Potency result in experiment [12], in experiment [14], in experiment [15] and in experiment [16] was “inactive” throughout.

Turning to `CCCNC(C)C(=O)Nc1ccccc1C` (stereo unspecified), the outcome in experiment [1], in [2], in [9], in experiment [10], in experiment [11] and in [13] was inactive. Also, the Potency result in experiment [3], in [4], in experiment [5], in experiment [6], in experiment [7] and in experiment [8] was “inactive” throughout. Besides, the Potency result in experiment [12], in [14], in experiment [15] and in experiment [16] was “inactive” in each case.

Consider `CCN(CC)CCNC(=O)c1cc(S(C)(=O)=O)ccc1OC`, for which the call in [1], in [2], in experiment [9], in experiment [10] and in experiment [13] was inactive. Further, the Potency result in [3], in experiment [4], in [5], in [6], in [7] and in [8] was “inactive” each time. Further, the Potency entry in experiment [12], in experiment [15] and in experiment [16] was “inactive” in each case.

On to `CC(N=C(NC#N)Nc1ccncc1)C(C)(C)C` (stereo unspecified), for which the molecule was classed as inactive in experiment [1], in [2], in [9], in experiment [10] and in [11]. The Potency result in experiment [3], in experiment [4], in experiment [5], in experiment [6], in experiment [7] and in experiment [8] was “inactive” throughout. The Potency result in [12], in [14], in [15] and in [16] was “inactive” each time.
